For assay [1], the system named is Wnt5a (protein binding on small-molecule microarray). Nature of the assay: Wnt5a binders on small-molecule microarray, primary screen, biophysical, 635/667 nm fluorescence (AID 1142).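 Note: fluorescence read at 667 nm with signal to noise per printed feature.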 To be noted: 635 nm fluorescence, higher = more signal.
Assay [2] is described as follows: cell viability in Huh7 cells, primary screen, cytotoxicity control for HCV replication inhibitor project, CellTiter-Glo luminescence, basal, 48 h (AID 1143).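 Note: Huh7 hepatoma cells carrying a hepatitis C replication reporter with no stimulus; test concentration not given here.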 Particulars: Huh7 HCV replicon, higher = more signal, called active from +8 up or from −8 down. For orientation: ATP-based viability assays read luminescence as a measure of living cells.
A short description of assay [3]: P. aeruginosa biofilm formation inhibitors, primary screen, PAO1 strain, BacTiter-Glo luminescence, LB-PBS (AID 1144). Particulars: 12 h, higher = more signal.
A short description of assay [4]: CREB reporter modulators without forskolin, primary screen, cell-based, PC12, CRE-LacZ reporter, unstimulated (AID 1145). Particulars: no forskolin, luminescence, 4.5 h, higher = more signal, called active from +8 up or from −8 down.
A short description of assay [5]: CREB reporter modulators under forskolin, primary screen, cell-based, PC12, CRE-LacZ reporter, forskolin-stimulated (AID 1146).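 Note: PC12 cells with 6xCRE LacZ reporter stimulated by forskolin 10 µM; beta-galactosidase reporter signal reflecting CREB driven transcription.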 To be noted: luminescence, 4.5 h, higher = more signal, called active from +8 up or from −8 down.
Assay [6] concerns the target Streptavidin (Streptomyces avidinii) (UniProt P22629). Nature of the assay: streptavidin binders on small-molecule microarray, primary screen, artefact control for SMM compound annotation, biophysical, 635/667 nm fluorescence (AID 1147).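 Note: signal reflects streptavidin binding to arrayed compounds as a control protein.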 Particulars: streptavidin binding, higher = more signal.
The nature of assay [7]: small-molecule binders of probe aInhba, primary screen, biochemical, small-molecule microarray, 635/667 nm fluorescence (AID 1148).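 Note: score merges 667nm spot fluorescence with signal-to-noise for antibody binding to printed compounds.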 Particulars: higher = more signal.
The target of assay [8] is Torsin-1A (Homo sapiens) (UniProt O14656). Nature of the assay: torsin A binders from cell lysate, primary screen, small-molecule microarray, wild-type, 635/667 nm (AID 1149). Particulars: COS7 hTOR1A-WT lysate, 635 nm fluorescence, higher = more signal.
Assay [9] shares this target. The assay is described as follows: small-molecule binders of mutant TOR1A in lysate, primary screen, cell lysate, small-molecule microarray, COS7 lysate, 635/667 nm fluorescence (AID 1150).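 Note: score pools 667 nm emission and signal to noise measuring lysate protein binding.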 Particulars: COS7 hTOR1A mutant lysate, 635 nm fluorescence, higher = more signal.
For assay [10], the system named is Sonic hedgehog protein (Shh). The assay is described as follows: small-molecule binders of Shh protein, primary screen, biochemical, small-molecule microarray, 635/667 nm fluorescence (AID 1151).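 Note: Shh protein binding to compounds spotted on small-molecule microarray slides; score combines spot fluorescence intensity with signal-to-noise across triplicate slides.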 To be noted: small-molecule microarray binding, 635 nm fluorescence; higher = more signal.
A short description of assay [11]: E. coli DRC41 culture turbidity changes, primary screen, E. coli filamentation inducer project, strain DRC41, OD650, 48 h (AID 1152).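 Note: E. coli MC1000 strain DRC41 lacking acrAB efflux pump and sulA.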 To be noted: E. coli DRC41 (acrAB sulA), higher = more signal, called active from +8 up or from −8 down.
Assay [12] in a line: small-molecule binders of probe aLefty1, primary screen, biochemical, small-molecule microarray, 635/667 nm fluorescence (AID 1153).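 Note: score merges spot fluorescence with signal-to-noise ratio from the scanned slide images.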 To be noted: higher = more signal.
Assay [13] can be described thus: PSAC antagonists in infected red cells, primary screen, cell-based, P. falciparum Indochina, OD700, 1 h (AID 1154). Particulars: P. falciparum Indochina infected RBC osmotic lysis, higher = more signal, called active from +8 up or from −8 down.
Assay [14] in a line: PSAC antagonists in infected red cells, primary screen, cell-based, P. falciparum Indochina, OD700, 2 h (AID 1155).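 Note: lysis reports solute entry through the parasite surface anion channel PSAC; channel blockers reduce lysis of infected cells.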 To be noted: P. falciparum Indochina infected erythrocytes, osmotic lysis OD700; higher = more signal, called active from +8 up or from −8 down.
Assay [15] is described as follows: osmotic lysis modulators in infected erythrocytes, primary screen, PSAC antagonist project, cell-based, P. falciparum Indochina, OD700, 3 h (AID 1156). To be noted: higher = more signal, called active from +8 up or from −8 down.
Assay [16] can be described thus: PSAC antagonists in infected red cells, primary screen, cell-based, P. falciparum Indochina, OD700, 18 h (AID 1157). To be noted: P. falciparum Indochina infected erythrocytes, osmotic lysis OD700, 18 h; higher = more signal, called active from +8 up or from −8 down.
Assay [17] is described as follows: modulators of S6 phosphorylation in cells, primary screen, cell-based, A549, cytoblot, luminescence, serum-stimulated (AID 1158).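 Note: serum-stimulated A549 lung adenocarcinoma cells; signal is phosphorylated S6 detected by cytoblot immunostaining with HRP secondary.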 Particulars: A549 phospho-S6 cytoblot, 5 h, higher = more signal.
The target of assay [18] is NADPH oxidase 2 (Homo sapiens) (UniProt P04839). The assay is described as follows: NOX2-dependent H2O2 signal modulators, primary screen, NOX inhibitor project, cell-based, HEK293-NOX2, PMA-stimulated, Amplex Red fluorescence (AID 1159). Note: test concentration not given here. Particulars: 45 min, higher = more signal, called active from +8 up or from −8 down.
The target of assay [19] is NADPH oxidase 4 (Homo sapiens) (UniProt Q9NPH5). The assay is described as follows: NOX4-dependent H2O2 signal modulators, primary screen, NOX inhibitor project, cell-based, HEK293-NOX4, tetracycline-induced, Amplex Red fluorescence (AID 1160). Particulars: 45 min, higher = more signal, called active from +8 up or from −8 down.
Assay [20] addresses NADPH oxidase 5 (Homo sapiens) (UniProt Q96PH1). The assay is described as follows: NOX5-dependent H2O2 signal modulators, primary screen, NOX inhibitor project, cell-based, HEK293-NOX5, Amplex Red fluorescence (AID 1161). Particulars: HEK293-NOX5, ionomycin, 45 min, higher = more signal.

The structures appear in SMILES notation. Calls of active or inactive are those of the source. Unless noted, the rule behind the calls is not given here.

NADPH oxidase 2 (Homo sapiens), sequence (P04839 whole entry, looked up): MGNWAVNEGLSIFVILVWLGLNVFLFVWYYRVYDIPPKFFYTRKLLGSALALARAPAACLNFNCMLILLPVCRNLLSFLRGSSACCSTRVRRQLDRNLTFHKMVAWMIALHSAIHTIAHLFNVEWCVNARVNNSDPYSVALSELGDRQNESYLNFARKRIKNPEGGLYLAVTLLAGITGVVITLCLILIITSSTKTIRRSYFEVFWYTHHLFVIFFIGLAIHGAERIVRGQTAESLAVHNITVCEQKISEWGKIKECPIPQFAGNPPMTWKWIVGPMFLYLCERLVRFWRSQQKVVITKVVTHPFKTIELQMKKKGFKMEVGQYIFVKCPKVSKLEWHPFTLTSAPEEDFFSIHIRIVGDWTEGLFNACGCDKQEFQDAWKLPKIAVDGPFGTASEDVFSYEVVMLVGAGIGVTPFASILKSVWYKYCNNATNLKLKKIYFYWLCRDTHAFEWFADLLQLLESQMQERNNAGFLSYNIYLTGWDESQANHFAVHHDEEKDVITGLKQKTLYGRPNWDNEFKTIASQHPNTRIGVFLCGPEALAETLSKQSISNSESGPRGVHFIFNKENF
NADPH oxidase 4 (Homo sapiens), sequence (Q9NPH5 whole entry, looked up): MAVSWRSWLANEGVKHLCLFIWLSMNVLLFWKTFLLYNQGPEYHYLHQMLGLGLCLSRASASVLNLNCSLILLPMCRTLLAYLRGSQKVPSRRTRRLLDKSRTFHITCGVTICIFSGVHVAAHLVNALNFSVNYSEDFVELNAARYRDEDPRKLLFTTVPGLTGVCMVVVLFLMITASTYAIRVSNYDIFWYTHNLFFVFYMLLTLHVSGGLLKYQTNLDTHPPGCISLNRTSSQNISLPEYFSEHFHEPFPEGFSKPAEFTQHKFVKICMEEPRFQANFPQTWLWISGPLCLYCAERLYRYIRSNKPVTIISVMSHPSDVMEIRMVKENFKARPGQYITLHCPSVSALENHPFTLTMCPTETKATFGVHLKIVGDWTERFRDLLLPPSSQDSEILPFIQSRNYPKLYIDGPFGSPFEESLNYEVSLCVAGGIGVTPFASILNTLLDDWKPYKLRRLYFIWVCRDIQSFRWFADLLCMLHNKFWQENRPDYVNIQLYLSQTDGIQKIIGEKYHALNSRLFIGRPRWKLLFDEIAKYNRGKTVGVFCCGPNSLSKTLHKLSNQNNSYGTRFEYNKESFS
Torsin-1A (Homo sapiens), sequence (O14656 whole entry, looked up): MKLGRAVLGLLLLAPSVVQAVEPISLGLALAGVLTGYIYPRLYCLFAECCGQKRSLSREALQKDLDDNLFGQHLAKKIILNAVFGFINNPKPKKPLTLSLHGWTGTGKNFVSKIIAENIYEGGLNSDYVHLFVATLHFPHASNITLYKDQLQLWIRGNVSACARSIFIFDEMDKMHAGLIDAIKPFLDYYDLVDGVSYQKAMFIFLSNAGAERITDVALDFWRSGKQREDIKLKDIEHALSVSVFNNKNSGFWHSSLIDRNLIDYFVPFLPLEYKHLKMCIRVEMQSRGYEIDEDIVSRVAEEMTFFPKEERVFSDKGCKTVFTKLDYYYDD
NADPH oxidase 5 (Homo sapiens), sequence (Q96PH1 whole entry, looked up): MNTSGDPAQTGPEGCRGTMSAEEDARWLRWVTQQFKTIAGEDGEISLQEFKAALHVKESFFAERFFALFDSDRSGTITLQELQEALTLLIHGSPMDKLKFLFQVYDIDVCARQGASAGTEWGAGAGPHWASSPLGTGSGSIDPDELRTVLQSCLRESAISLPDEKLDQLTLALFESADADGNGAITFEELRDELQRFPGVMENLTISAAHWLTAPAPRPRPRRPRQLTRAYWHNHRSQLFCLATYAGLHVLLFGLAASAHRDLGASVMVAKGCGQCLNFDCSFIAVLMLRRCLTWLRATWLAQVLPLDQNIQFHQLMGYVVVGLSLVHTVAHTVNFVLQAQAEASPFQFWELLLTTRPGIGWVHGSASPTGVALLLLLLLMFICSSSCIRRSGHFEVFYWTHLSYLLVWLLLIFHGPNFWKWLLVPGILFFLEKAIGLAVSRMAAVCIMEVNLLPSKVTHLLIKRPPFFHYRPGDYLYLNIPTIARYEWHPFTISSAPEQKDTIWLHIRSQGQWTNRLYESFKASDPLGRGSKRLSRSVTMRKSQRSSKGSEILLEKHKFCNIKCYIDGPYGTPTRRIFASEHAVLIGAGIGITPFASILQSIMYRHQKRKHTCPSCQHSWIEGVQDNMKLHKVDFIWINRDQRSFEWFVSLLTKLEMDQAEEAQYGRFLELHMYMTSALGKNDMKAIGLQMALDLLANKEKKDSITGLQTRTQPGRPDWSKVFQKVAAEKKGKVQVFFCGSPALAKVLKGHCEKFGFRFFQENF
Streptavidin (Streptomyces avidinii), sequence (P22629 whole entry, looked up): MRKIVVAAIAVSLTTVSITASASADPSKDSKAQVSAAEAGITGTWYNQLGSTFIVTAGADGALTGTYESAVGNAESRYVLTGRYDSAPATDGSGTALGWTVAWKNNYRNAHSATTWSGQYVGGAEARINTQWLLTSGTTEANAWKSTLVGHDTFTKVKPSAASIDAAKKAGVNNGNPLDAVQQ

Take `COC(=O)CC=C[C@@H](C)[C@@H](C=NOC[C@@H](O)[C@H]1O[C@@H]2OC(C)(C)O[C@@H]2[C@H]1O)OC`: the composite z-score in [1] is 0.183; in assay [6], 0.271; in [7], -0.149; in the assay with Torsin-1A (Homo sapiens) [8], -0.104; with Torsin-1A (Homo sapiens) [9], 0.162; in [10], 0.867. Moreover, the composite z-score in assay [12] is -0.0603. Also, the z-score in assay [2] is 0.559 (inactive); in assay [3], 0.601 (inactive); in assay [4], -0.0545 (inactive); in [5], 0.0127 (inactive); in assay [11], 0.29 (inactive); in assay [13], 0.332 (inactive). Moreover, the z-score is 0.453 (inactive) in assay [14]; 0.141 (inactive) in assay [15]; 0.443 (inactive) in assay [16]; -0.332 in [17]; 0.144 (inactive) in assay [18]; -0.51 (inactive) in assay [19]. The z-score in assay [20] turned out to be 0.15.
Turning to `CC(C)=CCCC(C)=CCON=C1C[C@@H](O)[C@@H](O)[C@@H]2[C@@H]3C(=O)N(Cc4ccc5c(c4)OCO5)C(=O)[C@@H]3CC[C@H]12`, the composite z-score in [1] was 0.352; in assay [6], 0.133; in [7], -0.0332; with Torsin-1A (Homo sapiens) [8], 0.46; with Torsin-1A (Homo sapiens) [9], 0.724; in assay [10], 0.728. The composite z-score in assay [12] was -0.202. The z-score was -1.61 (inactive) in assay [2]; 0.802 (inactive) in [3]; -0.295 (inactive) in assay [4]; 0.489 (inactive) in assay [5]; -0.171 (inactive) in assay [11]; 11.1 (active) in assay [13]. In addition, the z-score in [14] is 1.73 (inactive); in [15] it was 1.64 (inactive); in assay [16], 0.844 (inactive); in [17], -0.429; in [18], -0.344 (inactive); in assay [19], -2.35 (inactive). In addition, in assay [20], the z-score is -4.13.
On to `O=C(NCCC[N+]1=CC=NC1c1ccccc1)N1CCCc2nc(-c3ccc(Br)cc3)ccc21` (stereo not given), for which the composite z-score was -0.215 in assay [1]; 0.0054 in assay [6]; -0.118 in assay [7]; 0.291 with Torsin-1A (Homo sapiens) [8]; 0.405 with Torsin-1A (Homo sapiens) [9]; 0.322 in assay [10]. The same compound returned a composite z-score in [12] of -0.164. The z-score in assay [2] is -2.49 (inactive); in assay [3], 0.616 (inactive); in [4], -0.888 (inactive); in assay [5], -0.0384 (inactive); in [11] it was 0.315 (inactive); in assay [13], 5.32 (inactive). Also, the z-score is 0.705 (inactive) in assay [14]; 1.5 (inactive) in assay [15]; 0.518 (inactive) in assay [16]; -0.26 in assay [17]; 0.528 (inactive) in [18]; -0.261 (inactive) in [19]. Besides, the z-score in assay [20] was -1.64.
For `O=C1[C@H]2[C@H]3[C@H](O)[C@H](O)CC(=NO[C@@H]4O[C@H](CO)[C@@H](O)[C@H](O)[C@H]4O)[C@H]3CC[C@H]2C(=O)N1c1ccc(F)cc1F`, the composite z-score was 0.0816 in assay [1]; -0.695 in [6]; -0.0774 in assay [7]; 0.835 with Torsin-1A (Homo sapiens) [8]; 0.189 in the assay with Torsin-1A (Homo sapiens) [9]; -0.704 in [10]. The compound further returned a composite z-score in [12] of 0.0865. The z-score in assay [2] is -1.9 (inactive); in [3], 1.42 (inactive); in assay [4], -0.837 (inactive); in [5] it was -0.0522 (inactive); in assay [11], -0.205 (inactive); in assay [13] it was 2.95 (inactive). The z-score in assay [14] was 0.454 (inactive); in assay [15] it was 0.887 (inactive); in assay [16], 0.159 (inactive); in [17] it was -0.56; in assay [18], -0.307 (inactive); in [19], 0.73 (inactive). Also, the z-score in [20] came out at 0.667.

The values are drawn from PubChem BioAssay.
